Screens as filed in PubChem BioAssay.
AmpC nodet inh = Promiscuous and Specific Inhibitors of AmpC Beta-Lactamase (assay without detergent); AmpC nitrocefin hydrolysis, absorbance 480 nm, no detergent; 1.8% of 71,000 active; AID 585, 2007; Potency, µM (doses to about 28.7 µM), inactives show top-dose activity change, negative = inhibition; P00811; note: % of control where 0% means no effect
Target sequence (P00811 whole entry, looked up): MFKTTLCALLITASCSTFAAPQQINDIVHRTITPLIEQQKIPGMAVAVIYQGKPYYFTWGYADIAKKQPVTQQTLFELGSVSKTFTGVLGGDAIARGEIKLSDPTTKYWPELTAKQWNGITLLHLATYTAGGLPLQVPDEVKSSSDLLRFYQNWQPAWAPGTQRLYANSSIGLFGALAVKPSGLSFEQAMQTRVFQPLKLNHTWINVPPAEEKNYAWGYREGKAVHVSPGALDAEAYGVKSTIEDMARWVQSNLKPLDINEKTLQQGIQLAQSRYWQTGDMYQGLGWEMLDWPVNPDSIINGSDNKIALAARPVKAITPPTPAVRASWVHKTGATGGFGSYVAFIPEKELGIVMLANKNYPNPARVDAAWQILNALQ
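AmpC, 20 mM phosphate pH 7.0; 15 min cpd preinc, RT; start with nitrocefin (800 uM stock); A480 kinetic read, 20 s intervals, 4 min. No-enzyme wells = negative control.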
Prx2 Sm inh = Schistosoma Mansoni Peroxiredoxins (Prx2). S. mansoni Prx2 activity coupled to TGR/GSH (TGR is thioredoxin glutathione reductase), NADPH fluorescence loss, qHTS. AID 448, 2006. 0.07% of 65,000 active. Schistosoma mansoni peroxiredoxin 2 (Prx2). Potency, µM
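Purified S. mansoni TGR and Prx2 in pH 7.4 phosphate buffer with EDTA and Tween-20 were preincubated with compounds for 15 min. Further NADPH/GSH was added, then a 2.5 mM H2O2 aliquot initiated turnover, followed kinetically by NADPH fluorescence.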
Anthrax LT inh = qHTS Assay for Anthrax Lethal Toxin Internalization; 0.67% of 70,000 active; Cells, anthrax lethal toxin internalization, FRET ratio (460/530); Potency, µM (series often up to 40 µM), without a hit: top-dose activity change, negative = inhibition, most hits filed as inhibitors; note: % is set by controls: 0 for no effect and ±100 for the full control effect; nearly all actives have a fitted effect of over 50% in size
AmpC det inh = Promiscuous and Specific Inhibitors of AmpC Beta-Lactamase (assay with detergent); purified AmpC, nitrocefin hydrolysis with detergent; AID 584, 2007; 0.09% of 71,000 active; Potency, µM (doses to about 28.7 µM), without a hit: top-dose activity change, negative = inhibition; P00811; active = well fitted curve in the direction sought with a large enough effect; inconclusive = small, poorly fitted or top-dose-only effect; note: % is set by controls: 0 for no effect and ±100 for the full control effect
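E. coli AmpC (5.3 nM) in 20 mM phosphate pH 7.0 with 0.01% Triton X-100, preincubated 15 min RT with compound; nitrocefin (2 uL of 800 uM stock) hydrolysis followed by 480 nm absorbance every 20 s over 4 min.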
Numbers without * were called inactive; ? = inconclusive; . = no result given; [ ] = another dose, or the depositor's remark. A selection: hits, their analogues and other compounds. The true share with any hit is near 2.4%. Unless noted, calls come from the whole dose curve. Potency is the fitted concentration of half-maximal effect.

SMILES	AmpC nodet inh	Prx2 Sm inh	Anthrax LT inh	AmpC det inh
CCCCNc1nc(C)nc2c1nc(-c1ccccc1)n2CCN(C)C	65%	.	9%	6%
CCOC(=O)c1ccccc1NC1c2ccccc2C(=O)N1c1ccc(C)cn1 (stereo not drawn)	4µM*[single pt active]	>57	?	13%
N[C@@H](CCCCO)C(=O)O	2%[5.75 µM]	>57	0%[8 µM]	-2%[5.75 µM]
Cc1cc(NS(=O)(=O)c2ccc(NC(=O)Cc3cccs3)cc2)no1	5%	>57	2%	-2%
COc1ccc(-c2nnc(SCC(=O)Nc3cccc(Cl)c3)o2)cc1	7.9µM*	>57	1%	3%
CC1CC(C)CN(CCCNC(=O)CC2Oc3ccccc3NC2=O)C1 (stereo not drawn)	4µM*[single pt active]	>57	-9%	11%
CCCCC1CN2C(CCC(C)C2c2ccc(Br)cc2)C(=O)O1 (stereo not drawn)	.	.	-11%[8 µM]	.
COC(=O)c1ccc2c(=O)n(Cc3ccco3)c(SCC(=O)Nc3ccc(C)c(Cl)c3)nc2c1	13µM*	>57	-4%	-2%
Cc1cc(NC(=O)CSc2nc(C(C)C)nc3sc(C)c(C)c23)no1	10%	>57	-3%	-1%
CN(C)CCNS(=O)(=O)N(C)C	-1%[5.75 µM]	>57	?	-3%[5.75 µM]
CC1(C)CO[C@H](CC(=O)O)CN1	11%	>57	-11%	-3%
CCOC(=O)CSc1nn(C)c(=S)s1	4µM*[single pt active]	>57	-11%	13%
CC(=O)c1ccc(OCC(O)CN2C(C)CCCC2C)cc1 (stereo not drawn)	4µM*[single pt active]	>57	-10%	12%
CCCC1C(c2ccco2)NC(c2ccco2)CC1(C)O (stereo not drawn)	-10%	>57	10µM*	-3%
Cc1ccc(S(=O)(=O)Cc2ccc(C(=O)N3CCCC3)o2)cc1	4µM*[single pt active]	>57	-5%	12%
O=C(c1ccc(CS(=O)(=O)c2ccc(Br)cc2)o1)N1CCCC1	4µM*[single pt active]	>57	-4%	15%
O=c1c(-c2nc3ccccc3o2)c2oc3ccccc3n2c2ccccc12	48%	>57	13µM*	-5%
Cn1c(=O)c2cc(S(=O)(=O)NC(C(=O)Nc3cccnc3)c3ccccc3)ccc2n(C)c1=O (stereo not drawn)	4µM*[single pt active]	>57	-8%	11%
Cn1c(=O)c2c(nc(/C=C\c3cccc(Cl)c3)n2C)n(C)c1=O	12%	>57	-3%	0%
COc1ccc(NC(=O)CSc2nnc(Cn3c(=O)sc4ccccc43)n2C)cc1	?	>57	-5%	10%
C=CCN1C[C@@H](C)N([C@H](c2ccc(C(=O)N(CC)CC)cc2)c2cccc(OC)c2)C[C@H]1C	22%	>57	?	-1%
CC(C)(C)NC[C@H](O)c1ccccc1Cl	-9%	>57	3%	-2%
O=C(O)CC1Sc2ccccc2NC1=O (stereo not drawn)	-6%	>57	-7%	-1%
CC1(C)Cc2c(sc3nc(SCC(=O)N4CCOCC4)nc(N)c23)CO1	25%	>57	7.9µM*	-3%
O=C(c1ccncc1)N1CCC2(CC1)CN(Cc1cc(C(F)(F)F)cc(C(F)(F)F)c1)C2	-6%	>57	13µM*	23%
SMILES	AmpC nodet inh	Prx2 Sm inh	Anthrax LT inh	AmpC det inh
CCOC(=O)N1CCN(c2c(NCC3CCN(Cc4cccc(C)c4)CC3)c(=O)c2=O)CC1	4µM*[single pt active]	>57	12%	15%
Cn1c(=O)c(=O)n(C)c2cc(S(=O)(=O)CCC(=O)N3CCOCC3)ccc21	4µM*[single pt active]	>57	-10%	12%
O=C(Nc1cccc(-c2cn3cccnc3n2)c1)c1ccc(Br)o1	-2%	>57	-25%	-4%
COCC(=O)N1CCC2(CC1)CCN(c1ccccc1)CC2	75%	>57	14%	-1%
O=c1c(CCc2ccccc2)nc2cnc(N3CCNCC3)nc2n1Cc1ccc(F)cc1	145%	>57	-21%	-6%
CS(=O)(=O)N1CCC2(CCCN(c3ccccn3)C2)CC1	21%	>57	19%	0%
C=C(C)C(=O)OCC(C)O (stereo not drawn)	32%	.	-1%	7%
NC(=O)C1(N2CCCCC2)CCN(C(=O)c2cccs2)CC1	4µM*[single pt active]	>57	11%	12%
